Assay [1] is described as follows: Her2 expression decrease, cell viability multiplex – SKBR3 breast tumor cells, AlphaScreen, ATP viability, primary screen (AID 461).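 For Her2 level: lower value means less Her2 protein in the cells.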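 For viability: percent of carrier control wells set as 100% viability.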 As to conditions: SKBR3 Her2 protein level, 18-24 h, measured here: SKBR3 viability, ATP luminescence, at 10 µM. Background: Alpha assays give light when donor and acceptor beads are brought close together.
For assay [2], the target named is Receptor tyrosine-protein kinase erbB-2 (Homo sapiens) (UniProt P04626). The assay is described as above. As to conditions: 18-24 h, at 10 µM, stronger effect = lower value.
Sequence of Receptor tyrosine-protein kinase erbB-2 (Homo sapiens) (P04626 whole entry, looked up): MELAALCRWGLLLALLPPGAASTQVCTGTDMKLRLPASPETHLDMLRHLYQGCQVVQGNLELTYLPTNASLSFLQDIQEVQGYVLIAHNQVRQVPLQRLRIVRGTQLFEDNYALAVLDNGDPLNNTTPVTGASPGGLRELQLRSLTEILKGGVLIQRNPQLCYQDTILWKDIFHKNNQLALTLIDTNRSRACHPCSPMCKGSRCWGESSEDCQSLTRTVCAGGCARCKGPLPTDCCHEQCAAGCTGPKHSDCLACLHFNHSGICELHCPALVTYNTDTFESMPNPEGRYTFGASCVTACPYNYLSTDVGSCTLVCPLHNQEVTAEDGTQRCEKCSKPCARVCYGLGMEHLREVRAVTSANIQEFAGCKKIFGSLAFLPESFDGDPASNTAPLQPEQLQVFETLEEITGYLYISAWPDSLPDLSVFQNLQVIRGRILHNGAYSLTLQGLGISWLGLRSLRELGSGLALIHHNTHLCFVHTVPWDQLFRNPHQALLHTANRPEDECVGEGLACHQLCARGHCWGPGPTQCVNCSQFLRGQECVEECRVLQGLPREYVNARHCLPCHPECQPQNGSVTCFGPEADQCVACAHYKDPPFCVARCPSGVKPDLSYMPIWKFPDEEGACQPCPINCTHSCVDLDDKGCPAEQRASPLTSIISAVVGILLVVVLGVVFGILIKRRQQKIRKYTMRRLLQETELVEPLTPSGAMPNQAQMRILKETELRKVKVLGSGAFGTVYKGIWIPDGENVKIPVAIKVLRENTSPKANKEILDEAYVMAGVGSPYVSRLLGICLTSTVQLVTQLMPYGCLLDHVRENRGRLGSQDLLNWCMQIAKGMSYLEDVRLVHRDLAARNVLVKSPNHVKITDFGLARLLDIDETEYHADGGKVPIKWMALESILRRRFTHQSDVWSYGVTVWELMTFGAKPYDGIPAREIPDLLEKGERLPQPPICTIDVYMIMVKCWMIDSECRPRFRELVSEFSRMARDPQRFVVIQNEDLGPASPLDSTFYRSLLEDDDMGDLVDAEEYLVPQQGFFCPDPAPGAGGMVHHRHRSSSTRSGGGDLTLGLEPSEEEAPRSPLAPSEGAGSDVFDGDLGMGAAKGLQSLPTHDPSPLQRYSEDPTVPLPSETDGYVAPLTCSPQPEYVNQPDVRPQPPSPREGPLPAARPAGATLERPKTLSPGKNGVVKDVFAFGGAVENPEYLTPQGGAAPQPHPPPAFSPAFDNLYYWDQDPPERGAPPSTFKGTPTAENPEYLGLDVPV
Assay [3] is described as follows: reduced viability of SK-BR-3 breast cancer cells – cell-based, 24 h, human, pilot screen (AID 572;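 active = viability at or below 10% of carrier control in both of two separate runs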;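 note: compound exposure lasted between 18 and 24 h rather than exactly 24 h; 100% = carrier-treated control wells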). As to conditions: SK-BR-3 viability, CellTiter-Glo luminescence, at 10 µM, stronger effect = lower value. On the technique in general: ATP-based viability assays read luminescence as a measure of living cells.
Assay [4] in a line: HUVEC growth inhibition – cell-based, human, primary screen (AID 575;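 active = viability at or below 30% in both replicate assays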;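 note: 100% = median of untreated cell wells with 0.1% DMSO on each plate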). The following applies: HUVEC proliferation, CellTiter-Glo luminescence, 72 h; at 10 µM; stronger effect = lower value.
The nature of assay [5]: H69AR cell proliferation blockers – human, duplicate replicates, primary screen (AID 580;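 active = viability at or under a set limit in both replicates, limit being median viability minus 3 SD, cut at about 48% in these data, passing the limit was not always enough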;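 note: 100% = mean luminescence of untreated wells and 0% = no signal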). As to conditions: H69AR lung tumor cells viability, ATP luminescence, 72 h; at 10 µM; stronger effect = lower value.
Assay [6] in a line: MRP1 drug-resistance reversers in H69AR cells – cell-based, doxorubicin co-treatment, pilot screen (AID 601;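 active = viability loss from added drug above about 55%, and viability with drug at most 40%, in both replicates, limit read from the data, passing the limit was not always enough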). As to conditions: CellTiter-Glo, 72 h, at 10 µM; for differential viability (reversal): stronger effect = higher value.
Assay [7] is described as follows: yeast transport mutant growth inhibition pilot in 384-well plates, post-Golgi transport modulator project (AID 636; in the data active = inhibition above about 31%). As to conditions: absorbance 615 nm, about 18 h, stronger effect = higher value.
The nature of assay [8]: growth suppression of yeast trafficking mutant, preliminary HTS, modulators of trafficking downstream of Golgi apparatus project, 1536-format plate, OD 615 nm (AID 637; in the data active = inhibition above about 30%). The following applies: yeast transport mutant growth, absorbance 615 nm, 18 h; stronger effect = higher value.
The nature of assay [9]: S. cerevisiae growth inhibition in permissive medium (OD615), pilot counter-assay for S. cerevisiae lifespan shortening project, permissive growth control (AID 705;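 active = growth inhibition above 25% in both replicates, a cutoff set 3 SD above the mean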). The following applies: OD615, 24 h, at 10 µM, stronger effect = higher value.
Assay [10] can be described thus: S. cerevisiae growth inhibition in restrictive medium, OD615, pilot screen, restrictive growth control, yeast lifespan reduction project (AID 706;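 active = growth inhibition above a set limit, 3 SD over mean compound inhibition, in both replicates, cut at about 43% in these data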;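 note: modified DeaD lifespan yeast strain shifted to restrictive glucose medium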). The following applies: OD615, 48 h, at 10 µM, stronger effect = higher value.
Assay [11] can be described thus: doxorubicin toxicity protection in MRP-1 cells – H69AR cells, CellTiter-Glo, duplicate, MRP-1 activator project, pilot screen (AID 807;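 active = viability increase at or above a cutoff of the median across tested compounds plus 3 SD, cut at about 8.5% in these data, passing the limit was not always enough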;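 note: compound pretreatment 18-22 h then 72 h combined with doxorubicin; 0% = doxorubicin alone and 100% = vehicle without doxorubicin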). As to conditions: H69AR viability with doxorubicin, CellTiter-Glo luminescence; at 10 µM; stronger effect = higher value.
Assay [12] can be described thus: viability of HCT116 without oncogenic beta-catenin – human colon tumor cells, pilot screen (AID 823;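 active = cell viability at or below a set limit in both duplicate runs, the limit being the all-compound median minus 4 SD, cut at about 23% in these data, passing the limit was not always enough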;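 note: 0% = wells killed by 20 µM Hyamine and 100% = untreated DMSO cell wells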). As to conditions: HCT116 beta-catenin knockout viability, CellTiter-Glo, 60 h; at 10 µM; stronger effect = lower value.
Assay [13] can be described thus: viability of PTEN-null HCT116 cells – cell-based, HCT116 clonal line, CellTiter-Glo, pilot screen (AID 824;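 active = viability at or below 27.92% in each of two runs, the all-compound median minus 4 SD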;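 note: 0% = 20 µM Hyamine control and 100% = vehicle cell control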). The following applies: HCT116 PTEN-deleted viability, 60 h, at 10 µM, stronger effect = lower value.
Assay [14] is described as follows: RAM pathway blockade in budding yeast – dse1pr::URA3 reporter, 5-FOA selection, pilot screen (AID 869;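 active = inhibition over a set limit, the all-compound mean plus 3 SD, in both replicate runs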;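 note: 0% = DMSO wells with no growth and 100% = 10 µM 1-NA-PP1 with full growth; RAM network block rescues cells from 5-FOA so hits raise OD615 growth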). The following applies: S. cerevisiae dse1pr::URA3 5-FOA growth, OD615, 2 d; at 10 µM; stronger effect = higher value; strain carries analog-sensitive mutant Cbk1 kinase.
A short description of assay [15]: RAM signaling pathway blockade in yeast – S. cerevisiae, Pdr1DBD-CYC8 efflux-inhibited sensitized strain, primary screen (AID 1298;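 active = RAM network inhibition above 8.4% in each of two replicates, 3 SD over the compound average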;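 note: 0% = DMSO untreated cells without growth and 100% = 10 µM 1-NA-PP1 full growth; higher means more yeast growth rescued from 5-FOA killing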). As to conditions: S. cerevisiae cbk1-as DSE1-URA3 strain, 5-FOA growth OD615, 2 d; at 50 µM; stronger effect = higher value.
[16] abbreviates: H69AR cells + 2 uM doxorubicin, measured here: viability with 2 uM doxorubicin, stronger effect = lower value.
Where [17] appears, read: H69AR cells, compound alone cytotoxicity.

Five compounds from PubChem BioAssay can be followed below.

Inconclusive results are not listed. Activity calls are given as the source filed them.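 Rule for the calls, unless noted: active = Her2 level under about 52% in both replicate screens, with viability over 70% of control (limit read from the data); inconclusive = Her2 under the limit in one screen only, or viability under 70%; inactive = Her2 level above the set limit.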

As for `CCCCc1cc(=O)oc2cc(OCC(=O)N(CC)CC)c(Cl)cc12`, the viability (commonly a read-out of living cells in per cent, often relative to untreated cells) in [1] was 98%; in [3], 98% (inactive); in assay [4] it was 77.9% (inactive); in assay [5], 79% (inactive); in assay [6] (setting [16]), 96.3%; in assay [6] (setting [17]) it was 79%. The values for the viability in assay [12] and in assay [13] were 93.5% (inactive) and 89.6% (inactive), respectively. Further, in assay [2], the Her2 level is 112% (inactive). Further, the differential viability (reversal) in assay [6] (H69AR cells + 2 uM doxorubicin) was -17.3% (inactive). The inhibition (in general, the drop in the measured response relative to a control, in per cent) in assay [7] was -4% (inactive); in assay [8] it was -1.17% (inactive); in assay [14], -0.34% (inactive). Also, the growth inhibition in [9] is -1.69% (inactive); in assay [10], 2.79% (inactive). For the same compound, the viability increase in assay [11] is -1.39% (inactive). In [15], the RAM network inhibition was 5.28% (inactive).

For `CN(C)c1oc(-c2ccccc2F)nc1C#N`, the viability in assay [1] is 95%; in assay [3], 95% (inactive); in assay [4], 82.3% (inactive); in assay [5], 101% (inactive); in assay [6] (setting [16]), 89.5%; in assay [6] (setting [17]), 101%. Moreover, the results for the viability in assay [12] and in assay [13] were 112% (inactive) and 106% (inactive), respectively. In assay [2], the Her2 level is 99.5% (inactive). For the same compound, in assay [6] (H69AR cells + 2 uM doxorubicin), the differential viability (reversal) is 11.8% (inactive). For the same compound, the inhibition is -2.8% (inactive) in assay [7], 6.56% (inactive) in assay [8] and 0.58% (inactive) in [14]. The growth inhibition in assay [9] was -11.3% (inactive); in assay [10], -2.67% (inactive). Moreover, the viability increase in assay [11] is -0.62% (inactive). For the same compound, the RAM network inhibition in assay [15] is 3.09% (inactive).

Turning to `Cc1ccc(-c2cc(C(=O)Nc3cc(C)on3)c3ccccc3n2)c(C)c1`, the viability in [1] was 77.5%; in assay [3] it was 77.5% (inactive); in assay [4] it was 96% (inactive); in [5], 84.7% (inactive); in [6] (setting [16]), 89.9%; in [6] (setting [17]), 84.7%. Further, the viability in assay [12] is 87.4% (inactive); in assay [13], 82.4% (inactive). In addition, the Her2 level in assay [2] was 99.5% (inactive). Moreover, the differential viability (reversal) in assay [6] (H69AR cells + 2 uM doxorubicin) is -5.17% (inactive). Also, the inhibition in assay [7] was -4.67% (inactive); in assay [8], 3.67% (inactive); in assay [14], 1.68% (inactive). For the same compound, the growth inhibition in assay [9] was -8.89% (inactive); in [10] it was -8.38% (inactive). Besides, the viability increase in assay [11] was -0.76% (inactive). For the same compound, the RAM network inhibition in [15] is 7.01% (inactive).

As for `COc1ccc(-n2ncc3c(N4CCC(C)CC4)ncnc32)cc1`, the viability was 100% in assay [1]; 100% (inactive) in [3]; 56.2% (inactive) in [4]; 76.6% (inactive) in [5]; 41.2% in [6] (setting [16]); 76.6% in assay [6] (setting [17]). The viability in assay [12] is 101% (inactive); in assay [13], 93.6% (inactive). In [2], the Her2 level was 106% (inactive). Further, the differential viability (reversal) in assay [6] (H69AR cells + 2 uM doxorubicin) was 35.3% (inactive). Moreover, the inhibition was -4% (inactive) in assay [7], 3% (inactive) in assay [8] and 1.94% (inactive) in [14]. Moreover, the results for the growth inhibition in assay [9] and in assay [10] were -1.23% (inactive) and -0.39% (inactive), respectively. The viability increase in assay [11] was -2.39% (inactive). In addition, the RAM network inhibition in assay [15] was 1.63% (inactive).

On to `CCOn1c(=O)c(=O)n(OCc2ccccc2)c2ccccc21`, for which the viability was 86.5% in [1]; 86.5% (inactive) in assay [3]; 78.5% (inactive) in assay [4]; 83.6% (inactive) in assay [5]; 74.5% in assay [6] (setting [16]); 83.6% in [6] (setting [17]). The figures for the viability in assay [12] and in assay [13] were 95.8% (inactive) and 92% (inactive), respectively. Besides, in assay [2], the Her2 level is 88% (inactive). In addition, the differential viability (reversal) in assay [6] (H69AR cells + 2 uM doxorubicin) was 9.08% (inactive). For the same compound, the inhibition in assay [7] is -2.05% (inactive); in assay [8] it was -6.33% (inactive); in [14], 2.35% (inactive). The figures for the growth inhibition in [9] and in [10] were -14% (inactive) and -6.63% (inactive), respectively. Further, the viability increase in assay [11] is -3.35% (inactive). Also, the RAM network inhibition in assay [15] is 3.12% (inactive).
